PubChem BioAssay
Calls of active or inactive are those of the source. Unless noted, the rule behind the calls is not given here.

What was measured:
[1] = tested on: Wnt5a (protein binding on small-molecule microarray); experiment: Wnt5a binders on small-molecule microarray, primary screen, biophysical, 635/667 nm fluorescence (AID 1142); conditions: 635 nm fluorescence, higher = more signal;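 note: fluorescence read at 667 nm with signal to noise per printed feature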
[2] = cell viability in Huh7 cells, primary screen, cytotoxicity control for HCV replication inhibitor project, CellTiter-Glo luminescence, basal, 48 h (AID 1143); conditions: Huh7 HCV replicon, higher = more signal, called active from +8 up or from −8 down;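 note: Huh7 hepatoma cells carrying a hepatitis C replication reporter with no stimulus; test concentration not given here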
[3] = P. aeruginosa biofilm formation inhibitors, primary screen, PAO1 strain, BacTiter-Glo luminescence, LB-PBS (AID 1144); conditions: 12 h, higher = more signal
[4] = CREB reporter modulators without forskolin, primary screen, cell-based, PC12, CRE-LacZ reporter, unstimulated (AID 1145); conditions: no forskolin, luminescence, 4.5 h, higher = more signal, called active from +8 up or from −8 down
[5] = CREB reporter modulators under forskolin, primary screen, cell-based, PC12, CRE-LacZ reporter, forskolin-stimulated (AID 1146); conditions: luminescence, 4.5 h, higher = more signal, called active from +8 up or from −8 down;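 note: PC12 cells with 6xCRE LacZ reporter stimulated by forskolin 10 µM; beta-galactosidase reporter signal reflecting CREB driven transcription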
[6] = target: Streptavidin (Streptomyces avidinii) (UniProt P22629); experiment: streptavidin binders on small-molecule microarray, primary screen, artefact control for SMM compound annotation, biophysical, 635/667 nm fluorescence (AID 1147); conditions: streptavidin binding, higher = more signal;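 note: signal reflects streptavidin binding to arrayed compounds as a control protein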
[7] = small-molecule binders of probe aInhba, primary screen, biochemical, small-molecule microarray, 635/667 nm fluorescence (AID 1148); conditions: higher = more signal;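 note: score merges 667nm spot fluorescence with signal-to-noise for antibody binding to printed compounds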
Torsin-1A (Homo sapiens) [8] = target: Torsin-1A (Homo sapiens) (UniProt O14656); experiment: torsin A binders from cell lysate, primary screen, small-molecule microarray, wild-type, 635/667 nm (AID 1149); conditions: COS7 hTOR1A-WT lysate, 635 nm fluorescence, higher = more signal
Torsin-1A (Homo sapiens) [9] = target: Torsin-1A (Homo sapiens) (UniProt O14656); experiment: small-molecule binders of mutant TOR1A in lysate, primary screen, cell lysate, small-molecule microarray, COS7 lysate, 635/667 nm fluorescence (AID 1150); conditions: COS7 hTOR1A mutant lysate, 635 nm fluorescence, higher = more signal;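 note: score pools 667 nm emission and signal to noise measuring lysate protein binding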
[10] = tested on: Sonic hedgehog protein (Shh); experiment: small-molecule binders of Shh protein, primary screen, biochemical, small-molecule microarray, 635/667 nm fluorescence (AID 1151); conditions: small-molecule microarray binding, 635 nm fluorescence; higher = more signal;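 note: Shh protein binding to compounds spotted on small-molecule microarray slides; score combines spot fluorescence intensity with signal-to-noise across triplicate slides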

Sequence of Torsin-1A (Homo sapiens) (O14656 whole entry, looked up): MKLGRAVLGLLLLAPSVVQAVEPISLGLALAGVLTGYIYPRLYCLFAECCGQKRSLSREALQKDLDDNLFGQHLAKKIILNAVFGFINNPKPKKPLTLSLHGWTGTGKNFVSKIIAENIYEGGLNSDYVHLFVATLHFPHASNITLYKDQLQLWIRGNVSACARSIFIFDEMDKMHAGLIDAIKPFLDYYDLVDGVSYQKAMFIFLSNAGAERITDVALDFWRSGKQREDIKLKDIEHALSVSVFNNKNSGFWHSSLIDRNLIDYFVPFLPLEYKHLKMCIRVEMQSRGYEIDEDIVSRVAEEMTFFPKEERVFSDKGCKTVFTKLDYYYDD
Sequence of Streptavidin (Streptomyces avidinii) (P22629 whole entry, looked up): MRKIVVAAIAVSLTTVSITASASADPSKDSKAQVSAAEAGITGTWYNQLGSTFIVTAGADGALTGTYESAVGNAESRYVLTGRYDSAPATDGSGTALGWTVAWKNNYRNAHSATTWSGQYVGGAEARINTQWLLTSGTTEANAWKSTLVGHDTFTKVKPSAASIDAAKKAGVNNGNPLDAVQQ

| SMILES | composite z-score [1] | z-score [2] | z-score [3] | z-score [4] | z-score [5] | composite z-score [6] | composite z-score [7] | composite z-score (Torsin-1A (Homo sapiens) [8]) | composite z-score (Torsin-1A (Homo sapiens) [9]) | composite z-score [10] |
| --- | --- | --- | --- | --- | --- | --- | --- | --- | --- | --- |
| CC(=O)NCCCC[C@@H]1NC(=O)[C@@H]2C[C@H](C(=O)NCc3ccc(F)cc3)[C@H](c3ccc(O)cc3)N2C1=O | 0.0547 | -0.395 (inactive) | 0.587 (inactive) | 0.431 (inactive) | 0.158 (inactive) | 0.0542 | -0.176 | 0.821 | 0.524 | 1.56 |
| O=C1OCCC=C[C@H]2OC34C=CCN(c5ccc6ccccc6c5)C(=O)[C@H]3N(CCCCCCO)C(=O)[C@@H]4C12 (stereo not given in full) | -0.315 | -0.211 (inactive) | -0.0556 (inactive) | 0.0605 (inactive) | 0.771 (inactive) | -1.1 | -0.179 | 2.39 | 2.75 | -0.305 |
| C[N+](C)(C)CCCC[C@@H]1NC(=O)[C@@H]2C[C@H](C(=O)NCCCCCCNC(=O)CS)[C@H](c3cccc(OCCO)c3)N2C1=O | -0.326 | 0.214 (inactive) | -0.555 (inactive) | -0.671 (inactive) | -0.29 (inactive) | -1.12 | -0.231 | 0.23 | 1.87 | 1.54 |
| COC(=O)[C@@]1(Cc2ccc(OC)cc2)[C@H]2c3cc(C(=O)N4CCCC4)n(C[C@H](O)CO)c3C[C@H]2CN1C(=O)c1ccccc1 | 0.0149 | -0.132 (inactive) | -0.389 (inactive) | -0.365 (inactive) | 0.294 (inactive) | 0.528 | 0.0082 | -0.467 | 0.354 | -0.666 |
| COc1ccc(C#Cc2ccc3c(c2)[C@]2(C(=O)N3)[C@H](C(=O)N3CCc4cc(OC)c(OC)cc4C3)[C@H]3C(=O)O[C@H](c4ccccc4)[C@H](c4ccccc4)N3[C@@H]2c2ccc(OCCO)cc2)cc1 | 0.665 | -0.763 (inactive) | -0.745 (inactive) | -0.258 (inactive) | -0.166 (inactive) | 1 | 0.136 | 0.947 | 0.488 | 1.88 |
